Measurements from PubChem BioAssay (NCI).
The panel holds about 83,000 compounds, 20% with a hit somewhere; the sample as a whole holds those more often.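 Compound tested at a single concentration for 48 hours in 96-well plates; a percent growth value below 10 was scored as active.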 A number with no mark means an inactive call. Calls of active or inactive are those of the source.

Test system: HL-60(TB) leukemia
Assay: NCI-60 one-dose screen, 48 h (100 = growth as untreated, 0 = no growth, -100 = all killed)
Details: 10 µM unless noted

SMILES	growth
CSc1ccc2c(c1)c(CCN)c(C)n2Cc1ccc(Cl)c(Cl)c1	-69.9% (active)
COc1ccc2c(c1)c(-c1nn3cc(-c4cccs4)nc3s1)cn2C	82.7%
Cc1csc(Nc2nc(-c3cccc(Cl)c3)nc(C(Cl)(Cl)Cl)n2)n1	-10.2% (active)
NC(=S)N/N=C\c1nccc2c(N)cccc12	-10.4% (active)
Clc1ccc(-c2cc(-c3ccccc3)nc(N3CCN(CCCNc4ccnc5cc(Cl)ccc45)CC3)n2)cc1	-39% (active)
Cc1cc(N/N=C/c2nc(-c3ccccc3)oc2C)c2cc(Br)ccc2n1	80%
CCCCn1c(-c2ccc(O)cc2)cn2c3c(=O)[nH]c(=O)n(C)c3nc12	48.9%
Cc1ccc(OCCn2ccc(=O)n(CCOc3ccc(Cl)cc3C(=O)c3cc(C)cc(C)c3)c2=O)cc1	33.4%
O=C(O)c1ccc2c3c(ncnc13)-c1ccccc1C2=O	85.1%
Cc1nc2ccccc2n1-c1ncnc2c1CC(C)c1ccccc1N2C (stereo not given)	83.8%
NCCOc1ncccc1/C=C1\c2ccccc2-c2ccc(C(F)F)cc21	-3.26% (active)
O=c1[nH]c2c(ccc3cnccc32)c2c1CCC2	13.4%
COc1ccc(-c2[nH][nH]c(=O)c2-c2nc3ccccc3s2)cc1	99.5%
CSc1nc(N)c(NS(=O)(=O)c2ccc(C(C)=O)cc2)c(=O)[nH]1	108%
O=C1/C=C/[C@@H](O)[C@@H]2C[C@@H](O)C[C@H]2/C=C/CCC[C@H](CCO)O1	3.3% (active)
